Sampled rows, rich in hits. Any-hit rate of the full collection: about 9.2%.
HPGD inh = blocks human HPGD enzyme activity | P15428 | purified HPGD, NADH fluorescence kinetic, PGE2 substrate | Potency, µM, for inactives: at the top dose activity change, negative = inhibition, most hits filed as inhibitors | hit rate 4.3% among 150,000; also: % is scaled to controls: 0 for no effect and ±100 for the full control effect
Target sequence (P15428 whole entry, looked up): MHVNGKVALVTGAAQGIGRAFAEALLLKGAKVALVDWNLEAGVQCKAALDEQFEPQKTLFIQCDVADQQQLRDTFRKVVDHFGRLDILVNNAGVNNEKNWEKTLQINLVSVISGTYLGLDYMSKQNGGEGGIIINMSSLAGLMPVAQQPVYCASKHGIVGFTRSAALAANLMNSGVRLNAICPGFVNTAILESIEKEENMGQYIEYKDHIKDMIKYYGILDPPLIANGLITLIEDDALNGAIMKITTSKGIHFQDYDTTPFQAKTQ
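NADH formation kinetics: reaction with 30 uM PGE2 and 1 mM NAD+ (final), 20 nM enzyme, Tris-HCl pH 8 with Tween 20, after 15 min compound preincubation at room temperature. Fluorescence change, last versus first of five reads.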
KDM4E inh = JMJD2E (human) inhibition | Potency, µM (titrated, usually from 57.1 µM), inactives show top-dose activity change, negative = inhibition, most hits filed as inhibitors | hit rate 1.6% among 230,000 | AID 2147 | JMJD2E catalytic domain, FDH-coupled NADH fluorescence (FDH is formaldehyde dehydrogenase) | B2RXH2;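 also: 0% = wells with enzyme and -100% = buffer wells without enzyme; nearly all actives have a fitted effect of over 50% in size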
HTT ATP protect = cytoprotection in Huntington HTT-Q103 PC12 cell model; AID 1471; Potency, µM (series often up to 56.4 µM), for the others: cytoprotection (ATP increase), usual class: activators; PC12 HTT-Q103 induced, cytoprotection, ATP luminescence, 40 h; hit rate 0.14% among 230,000; active = well fitted curve in the direction sought with a large enough effect; inconclusive = small, poorly fitted or top-dose-only effect, or another doubt; inactive = no such curve, though single readings can be large; an effect the other way counts as inactive or inconclusive; also: % of control where 0% means no effect; nearly all actives have a fitted effect of over 45% in size
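Quantitative HTS on tebufenozide-induced (100 nM) PC12 cells expressing HTTQ103 exon 1–GFP; compounds tested as a concentration series; survival measured via cellular ATP.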
ALDH1A1 block = blocks purified human ALDH1A1 activity; P00352; Purified ALDH1A1, NADH fluorescence, propionaldehyde substrate; Potency, µM (top dose mostly 75.3 µM), for the others: at the highest dose activity, negative = inhibition, most hits filed as inhibitors; hit rate 7.3% among 220,000; AID 1030;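 also: plate controls were no enzyme wells and a reference inhibitor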
Lamin A splicing = LMNA splicing modulation. HeLa LMNA splicing GFP/RFP minigene ratio, 48 h. Potency, µM (series often up to 46.1 µM), for inactives: at the highest dose ratio change, negative = inhibition, usual class: inhibitors. hit rate 0.01% among 200,000. AID 1487; active = well fitted inhibition curve with a large enough effect in the signal ratio, with a control signal flat, not every such curve was filed as active; inconclusive = small, poorly fitted or top-dose-only effect, or effect the other way, or a change in a side signal; the % refers to the signal ratio; also: % is scaled to controls: 0 for no effect and ±100 for the full control effect
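S3 HeLa stable clones carrying a lamin A-EGFP splicing minigene plus DsRed2 were seeded at 600 cells/well in Opti-MEM with 2% FBS, pin-dosed and incubated 48 h at 37°C. Acumen cytometry (488 nm) gave the GFP/RFP total-intensity ratio.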
HTT aggregate = inhibitors of mutant huntingtin aggregate formation in PC12 cells. PC12 HttQ103-GFP aggregates, Acumen cytometry, 40 h. Potency, µM (highest dose often 46.1 µM), for the others: at the highest dose activity change, negative = inhibition, usual class: inhibitors. hit rate 1.1% among 220,000; active = well fitted curve in the direction sought with a large enough effect; inconclusive = small, poorly fitted or top-dose-only effect, or another doubt; inactive = no such curve, though single readings can be large; an effect the other way counts as inactive or inconclusive; also: % is scaled to controls: 0 for no effect and ±100 for the full control effect; nearly all actives have a fitted effect of over 60% in size
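Steps: seed 1500 PC12 HTTQ103-GFP cells/well; add tebufenozide, 100 nM final; add compound titration; add ATPLite reagent; quantify GFP aggregates by laser scanning cytometry.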
The depositor's hits bear a star; [ ] = remark or other dose. Unless noted, calls follow the shape of the dose curve; as a rule, active = well fitted inhibition curve with a large enough effect (not every such curve was filed as active); inconclusive = small, poorly fitted or top-dose-only effect, or another doubt; inactive = no such curve, though single readings can be large or run the other way. Potency is read from the fitted curve at half-maximal effect.

What do the screens show for `Cc1coc(C)c1C(=O)CC1(O)C(=O)N(Cc2ccccc2)c2ccccc21` (configuration not stated)?
HPGD inh: -27.0%; KDM4E inh: 0.0%; HTT ATP protect: -0.3%; ALDH1A1 block: 4.47µM*; Lamin A splicing: 4.9%; HTT aggregate: -2.8%

What do the screens show for `COC(=O)[C@@H](NC(=O)N1CCc2nc(-c3ccccc3)c3c(c2C1)CO[C@@H](C)C3)C(C)C`?
HPGD inh: -13.1%; KDM4E inh: 7.4%[11.4 µM]; HTT ATP protect: -9.0%[10 µM]; ALDH1A1 block: -0.1%[13.5 µM]; Lamin A splicing: 6.4%[9.22 µM]

How did CCc1ccc(Nc2nnc(SCc3cc(=O)n4ccsc4n3)s2)cc1 do in these assays?
HPGD inh: 20µM*; KDM4E inh: -7.1%; HTT ATP protect: -4.7%; ALDH1A1 block: inconclusive; Lamin A splicing: inconclusive; HTT aggregate: 19.8%

What do the screens show for `N=c1scc(-c2ccccc2)n1/N=C/c1ccco1`?
HPGD inh: -26.8%; KDM4E inh: -17.0%; HTT ATP protect: -14.6%[10 µM]; ALDH1A1 block: 22.4µM*; Lamin A splicing: -3.2%; HTT aggregate: 2.9%

What do the screens show for `O=C1NC(CCc2ccccc2)C(=O)N1CCOc1cccc(Br)c1` (configuration not stated)?
KDM4E inh: -1.5%; HTT ATP protect: -29.5%; ALDH1A1 block: inconclusive; HTT aggregate: inconclusive

How did O=C(Cn1nnc(-c2ccccc2F)n1)Nc1ccc(S(=O)(=O)NC2CCCC2)cc1 do in these assays?
HPGD inh: 7.08µM*; KDM4E inh: -1.7%; HTT ATP protect: -17.8%; ALDH1A1 block: 0.3%; Lamin A splicing: 12.0%; HTT aggregate: -28.8%

What do the screens show for `O=C1C2C3C=CC(CC3)C2C(=O)N1/N=C/c1ccc(O)c(O)c1` (configuration not stated)?
HPGD inh: -18.5%; KDM4E inh: 15.8µM*; HTT ATP protect: 8.8%[10 µM]; ALDH1A1 block: inconclusive; Lamin A splicing: inconclusive; HTT aggregate: inconclusive

What do the screens show for `CCCC(C)C(=O)OCC(=O)NCc1ccc(OC)c(OC)c1` (configuration not stated)?
KDM4E inh: -7.0%; HTT ATP protect: inconclusive; ALDH1A1 block: -0.5%; Lamin A splicing: -7.5%[46 µM]; HTT aggregate: -1.4%

Results for CCOC(=O)CC(=O)N/N=C/c1c(N)n(C)c(=O)n(C)c1=O ?
KDM4E inh: 0.9%; HTT ATP protect: 4.0%; ALDH1A1 block: -7.9%; HTT aggregate: -5.4%

What do the screens show for `COc1ccc2cc(-c3cc(C(=O)OCC(=O)NC4CCS(=O)(=O)C4)c4ccccc4n3)ccc2c1` (configuration not stated)?
HPGD inh: inconclusive; KDM4E inh: 4.1%; ALDH1A1 block: inconclusive; Lamin A splicing: inconclusive; HTT aggregate: -3.2%

How did O=C(CP(=O)(c1ccccc1)c1ccccc1)N/N=C/c1cc(Br)cc(Br)c1O do in these assays?
HPGD inh: 0.141µM*; KDM4E inh: inconclusive; HTT ATP protect: inconclusive; ALDH1A1 block: -2.5%; Lamin A splicing: inconclusive; HTT aggregate: 11.2µM*

Results for CCN(C(=O)CSc1nnc(-c2cccs2)n1CC)C1CCS(=O)(=O)C1 (configuration not stated) ?
KDM4E inh: 0.6%; HTT ATP protect: 15.0%[10 µM]; HTT aggregate: -10.3%[9.22 µM]

What do the screens show for `COc1cccc(CNc2ccc(N3CCC(C)CC3)cc2)c1OC`?
HPGD inh: -6.2%; KDM4E inh: 12.6µM*; HTT ATP protect: 11.1%[10 µM]; ALDH1A1 block: 12.6µM*; Lamin A splicing: -19.7%; HTT aggregate: 17.2%

How did CCOc1ccc(C(=O)NCCc2ccc3c(c2)OCCO3)cc1 do in these assays?
KDM4E inh: -15.7%; ALDH1A1 block: 11.7%; HTT aggregate: 5.01µM*

How did Cc1onc(-c2c(Cl)cccc2Cl)c1NC(=O)NC1CCSC1 (configuration not stated) do in these assays?
KDM4E inh: 1.7%; HTT ATP protect: 30.1%[10 µM]; HTT aggregate: 11.9%[9.22 µM]

Results for COc1ccc(NC(=O)/C=C/c2ccc(Br)o2)cn1 ?
KDM4E inh: inconclusive; HTT ATP protect: -6.5%; ALDH1A1 block: 22.4µM*; HTT aggregate: 4.5%

Screening results from PubChem BioAssay.
